What is called viability is a read-out of living cells in per cent, often relative to untreated cells.

Records with an inconclusive call do not appear. Entries that show only a call come without a potency. Some compounds were tested as several samples or in several runs, with calls that do not always agree. Calls of active or inactive are those of the source. Calls come from the whole dose curve; as a rule, active = well fitted curve in the direction sought with a large enough effect; inconclusive = small, poorly fitted or top-dose-only effect, or another doubt; inactive = no such curve, though single readings can be large; an effect the other way counts as inactive or inconclusive.

Test [1] has as its target Retinaldehyde dehydrogenase 3 (Homo sapiens) (UniProt P47895). Kind of test: qHTS for Inhibitors of the Aldehyde Dehydrogenase Family (ALDH1A3) Primary screen (AID 2061315). On the technique in general: In qHTS, concentration-response curves come from the screen itself.
The nature of test [2]: BET inhibitor-based combinations targeting novel dependencies in MECOM-rearranged (r) AML: SET-2 cell line (AID 2202231). Note: nearly all actives have a fitted effect of over 35% in size. Note: potency is the fitted concentration of half-maximal effect. As to conditions: SET-2 AML cells viability, CellTiter-Glo luminescence, 48 h; viability: stronger effect = lower value, concentration not given here. Summed up:
(§1)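 Each compound was tested at eleven concentrations on cells seeded at 500/well. After two days' incubation, ATP-based luminescence reported viability; responses relative to DMSO and blank wells yielded AUC and cell-line-centred Z-AUC.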

Test [3] is described as follows: BET inhibitor-based combinations targeting novel dependencies in MECOM-rearranged (r) AML: OCI-AML3 cell line (AID 2202232). Note: nearly all actives have a fitted effect of over 35% in size. Note: potency is the fitted concentration of half-maximal effect. Conditions: Potency: OCI-AML3 viability. The method in brief:
as §1

The nature of test [4]: BET inhibitor-based combinations targeting novel dependencies in MECOM-rearranged (r) AML: MV-4-11 cell line (AID 2202233). Note: nearly all actives have a fitted effect of over 45% in size. Note: potency is the fitted concentration of half-maximal effect. The method in brief:
(§2)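 First, 500 cells per well were seeded; next, drugs were pinned as 11-point doses; then plates sat 48 hr in the incubator; finally CellTiter-Glo was added and luminescence read, with AUC and Z-AUC computed.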

Test [5] in a line: BET inhibitor-based combinations targeting novel dependencies in MECOM-rearranged (r) AML: HNT-34 cell line (AID 2202234). Note: nearly all actives have a fitted effect of over 35% in size. Note: potency is the fitted concentration of half-maximal effect. The method in brief:
as §2

Test [6] can be described thus: BET inhibitor-based combinations targeting novel dependencies in MECOM-rearranged (r) AML: UCSD-AML1 cell line (AID 2202235). Note: nearly all actives have a fitted effect of over 40% in size. Note: potency is the fitted concentration of half-maximal effect. The method in brief:
as §2

Test [7] is described as follows: BET inhibitor-based combinations targeting novel dependencies in MECOM-rearranged (r) AML: AML-191 cell line (AID 2202236; note: nearly all actives have a fitted effect of over 35% in size). The method in brief: as §1
Test [8] can be described thus: BET inhibitor-based combinations targeting novel dependencies in MECOM-rearranged (r) AML: AML-194 cell line (AID 2202237; note: nearly all actives have a fitted effect of over 40% in size). The method in brief:
as §1

Regarding `O=C(O)c1cccc(-n2cccc2/C=C2/NC(=O)N(c3cccc(Cl)c3)C2=O)c1`, the Potency entry in test [1] is “inactive”.

Regarding `CC(=O)NC(c1ccco1)c1cc(Cl)c2ccc(N(C)C)nc2c1O` (configuration not stated), the Potency entry in test [1] was “inactive”.

In the case of `O=C(NCc1ccc(Oc2ccccc2)cc1)c1nc(-c2cc(Br)c(O)c(Br)c2)no1`, the Potency entry in test [1] is “inactive”.

`Cc1c(C(=O)O)[nH]c2c1C(=O)CC(c1ccco1)C2` (configuration not stated): the Potency entry in test [1] was “inactive”.

Turning to `CCOc1ccc(CCNC(=O)CN(C)C)cc1OCC`, the Potency result in test [1] was “inactive”.

Consider `O=C1CCc2cc([S+](=O)([O-])Nc3ccc(Cl)c(Cl)c3)c(NCCCO)cc2N1`, for which the Potency entry in test [1] is “inactive”.

Take `COc1cc(-c2ccc3ncnc(NCc4cccs4)c3c2)cc(OC)c1OC`: in test [1], the Potency result was “inactive”.

On to `O=C(NC1CCCc2c1cnn2CCO)c1ccccn1` (configuration not stated), for which the Potency result in test [1] is “inactive”.

Regarding `COc1ccc(-c2ccc3ncnc(NCc4cccs4)c3c2)cc1OC`, in test [1], the Potency entry is “inactive”.

In the case of `O=S1(=O)N=C(Oc2ccc3ccccc3c2)c2ccccc21`, the Potency entry in test [1] is “inactive”.

With `NC(=O)C1CCN(c2nc(-c3ccc(Oc4ccccc4)cc3)cs2)CC1`, the Potency result in test [1] was “inactive”.

`CC(C)(C)OC(=O)N1CCN(c2ccc(NCc3cc(-c4ccc(C#N)cc4)co3)cc2)CC1`: in test [1], the Potency result is “inactive”.

Take `COc1ccc(-c2cnc(N3CCC(C(N)=O)CC3)s2)cc1OC`: the Potency entry in test [1] is “inactive”.

As to `Cc1cc(NS(=O)(=O)c2cc3c(cc2N[C@@H](C)CO)NC(=O)CC3)ccc1F`, the Potency entry in test [1] is “inactive”.

For the compound `O=c1c2ccccc2nc2sc(NCc3ccc([S+](=O)([O-])c4ccccc4)cc3)nn12`, the Potency result in test [1] is “inactive”.

For `c1csc(CNc2ncnc3cc(-c4ccc5c(c4)OCO5)ccc23)c1`, the Potency result in test [1] is “inactive”.

As to `COc1ccc(Cn2c(C)nnc2-c2cnn(C)c2N)cc1OC`, the Potency result in test [1] was “inactive”.

As for `COc1cccc(-c2nc(SC)nc3sc(C(=O)NC(C)(C)C)c(N)c23)c1`, the Potency result in test [1] is “inactive”.

With `Fc1ccc(-c2ccc(CNc3nc(-c4ccccc4C(F)(F)F)nc4ccccc34)cc2)cc1`, in test [1], the Potency result was “inactive”.

Regarding `FC(F)(F)c1ccccc1-c1nc(NCc2ccc(-c3ccc4c(c3)OCCO4)cc2)c2ccccc2n1`, the Potency result in test [1] was “inactive”.

In the case of `COc1cc2c(cc1OC)CN(C(=O)/C=C/c1c(-c3ccccc3)n(C)c3ncccc13)CC2`, the Potency result in test [1] was “inactive”.

Turning to `Cc1ccc(CNc2ncnc3cc(-c4ccc5c(c4)OCO5)ccc23)o1`, the Potency result in test [1] is “inactive”.

Consider `CCC/C=C/c1cc2c(C=O)c(O)c(CC=C(C)C)cc2o1`, for which the Potency entry in test [1] was “inactive”.

Turning to `O=C(Nc1ccc(-c2nc3ccccc3[nH]2)cc1)c1ccc2ncsc2c1`, the Potency entry in test [1] was “inactive”.

For the compound `O=C(O)c1ccc(S(=O)(=O)N[C@@H](Cc2ccc(O)cc2)C(=O)O)cc1`, the Potency result in test [1] is “inactive”.

`Cc1ccc(CN(C)c2nc(-c3ccccc3C(F)(F)F)nc3ccccc23)cc1`: in test [1], the Potency entry is “inactive”.

As to `CCn1cnc2c(Nc3ccc(Cc4cccnc4)cc3)nc(C#N)nc21`, the Potency result in test [1] is “inactive”.

As for `O=C(CN1C(=O)N/C(=C\c2cccn2-c2cccc(C(=O)O)c2)C1=O)Nc1ccc(Cl)cc1`, the Potency entry in test [1] was “inactive”.

As to `N#Cc1c(-c2cccs2)no[n+]1[O-]`, the Potency entry in test [1] is “inactive”.

For the compound `CC(Nc1ncnc2ccc(-c3ccc4c(c3)OCO4)cc12)c1ccco1` (configuration not stated), the Potency result in test [1] was “inactive”.

Take `O=C(O)c1ccc(-c2ccc(NC(=O)c3cccs3)cn2)cc1`: the Potency result in test [1] was “inactive”.

For `NC(=O)C1CCN(c2nc(-c3ccc(OC(F)(F)F)cc3)cs2)CC1`, the Potency result in test [1] was “inactive”.

For `Cc1ccc(N[S+](=O)([O-])c2cc3c(cc2CCc2ccccc2)NC(=O)CO3)cc1C`, the Potency entry in test [1] was “inactive”.

For the compound `CC(=O)Nc1sc2c(c1-c1ccc(OC(F)(F)F)cc1)CCNC2`, the Potency result in test [1] was “inactive”.

In the case of `COc1cc(O)c(C(CC(=O)N2CC(C)CC(C)C2)c2ccc(C)cc2)c(OC)c1` (configuration not stated), the Potency entry in test [1] was “inactive”.

For the compound `N#Cc1ccc(-c2ccc(-c3nc4ccccc4c(=O)[nH]3)o2)cc1`, the Potency entry in test [1] is “inactive”.

For `N#Cc1c(-c2ccc(-c3ccccc3)cc2)no[n+]1[O-]`, in test [1], the Potency result was “inactive”.

With `C[C@H](NC(c1ccc(F)cc1)c1ccc2cccnc2c1O)c1ccccc1` (some centres not stated), the Potency result in test [1] is “inactive”.

With `Cc1ccc(C)c(SC2=N[S+](=O)([O-])c3cc(C(=O)Nc4ccc5ncccc5c4)ccc32)c1`, the Potency entry in test [1] was “inactive”.

Turning to `CCOc1cc2c(cc1OCC)CN(C(=O)c1cc3sccc3n1Cc1ccccc1)CC2`, the Potency entry in test [1] is “inactive”.

Take `O=C1CCc2cc(S(=O)(=O)Nc3ccccn3)ccc2N1`: the Potency entry in test [1] was “inactive”.

`COc1nc(N)nc2c1ncn2C1OC(CO)C(O)C1O` (configuration not stated): the viability in test [2] was 114% (inactive). In addition, the Potency entry in test [3] and in test [4] was “inactive” each time.

In the case of `CN1CCN(CCCNc2ncc(Cl)c(-c3cc4c(C(=O)NC5CC5)cccc4s3)n2)CC1`, in test [2], the viability was 80.2% (inactive). Besides, the Potency result in test [3] is “inactive”.

In the case of `CC(=O)[C@]1(N)Cc2c(O)c3c(c(O)c2[C@@H](O[C@H]2C[C@H](O)[C@H](O)CO2)C1)C(=O)c1ccccc1C3=O`, in test [2], the viability is 106% (inactive).

On to `CN[C@@H]1[C@@H](O)[C@@H](O[C@@H]2[C@@H](O)[C@H](O[C@H]3O[C@H](CN)[C@@H](O)[C@H](O)[C@H]3O)[C@@H](N)C[C@H]2NC(=O)C(O)CN)OC[C@]1(C)O` (some centres not stated), for which, in test [2], the viability was 116% (inactive). Besides, the Potency entry in test [3], in test [4] and in test [5] was “inactive” throughout.

As to `CC1(C)OCCn2c1nc1c(N3CCOCC3)nc(-c3cnc(N)nc3)nc12`, the values for the Potency in test [2], in test [3] and in test [4] were 1860 nM (active), 934 nM (active) and 934 nM (active), respectively.

Regarding `CC(C)Oc1ccc(-c2nc(-c3cccc4c3CC[C@@H]4NCCO)no2)cc1C#N`, in test [2], the viability was 97.4% (inactive).

`CN1C(N)=N[C@](C)(c2cc(NC(=O)c3ccc(F)cn3)ccc2F)CS1(=O)=O`: the viability in test [2] is 121% (inactive). Besides, the Potency result in test [3], in test [4], in test [5] and in test [6] was “inactive” throughout.

For the compound `CNC(=O)Cn1cc(-c2ccc3c(c2)C(F)CC32NC(=O)N(CC(=O)N(Cc3ccc(F)cc3)[C@@H](C)C(F)(F)F)C2=O)cn1` (some centres not stated), the Potency in test [2] was 3720 nM (active); in test [4], 11800 nM (active); in test [5] it was 74.2 nM (active); in test [6], 118 nM (active) and inactive. For the same compound, the viability in test [2] was 103% (inactive). For the same compound, the Potency result in test [7] and in test [8] was “inactive” in each case.

The values are drawn from PubChem BioAssay (NCATS).
